Reference: PubChem BioAssay (NCI)
This is part of a sample that, as a whole, favours compounds with a hit. Of some 79,000 tested, about 15% had one in any assay. No stated cut-off is given here; in the data, active means growth inhibition above about 70%; inactive means the rest.

Assays:
[1] = NCI Yeast Anticancer Drug Screen. Data for the rad50 strain (AID 155);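 further: 0% = growth of vehicle-only cultures of the same strain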; settings: S. cerevisiae rad50 strain growth inhibition; at 50.0 µM; stronger effect = higher value
How it was run: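 Relative growth inhibition (compound vs vehicle) was measured in yeast with a defined repair-gene alteration.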

[2] = NCI Yeast Anticancer Drug Screen. Data for the mec2-1 strain (AID 157); settings: S. cerevisiae mec2-1 strain, at 50.0 µM, stronger effect = higher value
How it was run: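 Each compound was tested on mec2-1 yeast, a strain altered in DNA damage repair or cell cycle control. Growth inhibition is reported relative to vehicle.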

[3] = NCI Yeast Anticancer Drug Screen. Data for the sgs1 mgt1 strain (AID 161);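 further: 0% = growth of cultures given vehicle only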; settings: S. cerevisiae sgs1 mgt1 strain, at 50.0 µM, stronger effect = higher value
How it was run: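 Inhibition of yeast growth, normalised to vehicle-treated controls, is reported for a strain bearing genetic alterations in DNA damage repair.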

[4] = NCI Yeast Anticancer Drug Screen. Data for the cln2 rad14 strain (AID 165);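 further: 0% = growth equal to vehicle treated cultures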; settings: S. cerevisiae cln2 rad14 strain, at 50.0 µM, stronger effect = higher value
How it was run: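 Test compounds were added to cln2 rad14 yeast cultures; inhibition of growth was then determined by comparison with vehicle treatment.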

[5] = NCI Yeast Anticancer Drug Screen. Data for the bub3 strain (AID 167); settings: S. cerevisiae bub3 mutant strain, at 50.0 µM, stronger effect = higher value
How it was run: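 Screening used yeast with an engineered genetic alteration affecting cell cycle control. Compound-exposed cultures were compared with vehicle cultures, and reduced growth was taken as inhibition.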

[6] = NCI Yeast Anticancer Drug Screen. Data for the mlh1 rad18 strain (AID 175); settings: S. cerevisiae mlh1 rad18 strain growth inhibition; at 50.0 µM; stronger effect = higher value
How it was run: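 Inhibition values reflect reduced growth of mutant yeast versus vehicle-treated controls following compound exposure; the mutations affect DNA damage repair.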

Measured: growth inhibition

CC(=O)NCCc1ccc2c(c1)[nH]c1ccccc12
inactive: [1] -1.9% | [2] -36% | [3] -8.75% | [4] 12.6% | [5] -17.1% | [6] -8.05%

CC(=O)CC(C)(C)c1cc(CC(C)(C)C(N)=O)on1
inactive: [1] 0.75% | [2] 0.25% | [3] 17.4% | [4] 11.2% | [5] 11.3% | [6] 17.2%

O=C(/C=C/c1ccccc1)OCCCl
inactive: [1] -23.4% | [2] -15.1% | [3] -17.9% | [4] -14.1% | [5] -22.4% | [6] -7.35%

COc1ccc2nc(C(C)(O)c3ccccc3)ccc2c1 (stereo unspecified)
inactive: [1] -1.6% | [2] -8.15% | [3] 6% | [4] -6.85% | [5] 2.65% | [6] -29.1%

CCCCN(C)CC(C)O (stereo unspecified)
inactive: [1] -10.7% | [2] -12.2% | [3] -13.8% | [4] -24.3% | [5] 4.85% | [6] -22.2%

CC(=O)c1cccc(C(C)=O)n1
inactive: [1] -24.2% | [2] -36.1% | [3] -35.9% | [4] 18.1% | [5] -19.8% | [6] 9.6%

CN(C)CNc1ncnc2onc(-c3ccccc3)c12
inactive: [1] 10.1% | [2] 14.5% | [3] 13.7% | [4] 11.6% | [5] -5.5% | [6] -4.15%

O=c1[nH]n(CCc2ccccc2CCl)c2ccc([N+](=O)[O-])cc12
inactive: [1] 26% | [2] 14.6% | [3] 16.4% | [4] 9.45% | [5] 38.7% | [6] -10.6%

COc1cc(C(=O)N(C)N(C)C)cc(OC)c1OC
inactive: [1] 6.6% | [2] -9.6% | [3] 13.4% | [4] 10.9% | [5] -2.85% | [6] -5.6%

COC(=O)C1(CC(=O)c2ccc(Cl)cc2)NC(=S)NC(=O)C1C#N (stereo unspecified)
inactive: [1] 13.6% | [2] 12.6% | [3] 8% | [4] 7.95% | [5] -10.9% | [6] 22.5%

COc1cc(-c2c(C)c(C)nc(OC)c2C#N)cc(OC)c1OC
inactive: [1] -1.05% | [2] -13.9% | [3] -24% | [4] -19.1% | [5] -15.2% | [6] -17.9%

COC(=O)N/N=C/c1ccccc1Cl
inactive: [1] 4.55% | [2] -31% | [3] -18.6% | [4] -64.8% | [5] -12.5% | [6] -12.2%

CCC(/C=N/Nc1ccc([N+](=O)[O-])cc1[N+](=O)[O-])(CC)CC
inactive: [1] -2.85% | [2] -8.75% | [3] -6.25% | [4] 0.25% | [5] -2.85% | [6] 6.8%

Sc1ccccc1N=Cc1ccc(C=Nc2ccccc2S)cc1
inactive: [1] -15.8% | [2] -8.05% | [3] 7.1% | [4] 18.8% | [5] 4.45% | [6] -3.75%

CSc1ncnc2[nH]ncc12
inactive: [1] 4.5% | [2] 20.9% | [3] -30.5% | [4] -20.9% | [5] -0.4% | [6] -62.1%

Cc1c(N=Nc2cccc(Cl)c2Cl)c(-c2ccccc2)nn1C(=S)S
inactive: [1] 53.8% | [2] 42.6% | [3] 55.9% | [4] 35.6% | [5] 24.6% | [6] 28.2%

CCCCC(NC(=O)c1cnc2ccccc2n1)C(=O)O (stereo unspecified)
inactive: [1] 22.2% | [2] 14% | [3] 15.3% | [4] 4.6% | [5] 22.3% | [6] 31.6%

O=C(O)c1c(CC(Cc2ccc3c(c2)CCCC3)C(=O)O)ccc2c1CCCC2 (stereo unspecified)
inactive: [1] 46.3% | [2] 23.6% | [3] 9.8% | [4] 11.8% | [5] 40.9% | [6] 56.7%

CC12CCC(O)CC1=CCC1C2CCC2(C)C(C(O)CC(O)(C(F)(F)F)C(F)(F)F)CCC12 (stereo unspecified)
inactive: [1] 30.1% | [2] 48% | [3] 47.9% | [4] 3.95% | [5] 25.9% | [6] 40.5%

CCC(=O)SCC[N+](C)(C)C
inactive: [1] 16.1% | [2] -30.8% | [3] 0.2% | [4] 8.8% | [5] 27.6% | [6] 4.55%

CCOC(=O)c1c(-c2ccccc2)c(C)cn1C
inactive: [1] -16.1% | [2] -26% | [3] -24.9% | [4] 11% | [5] -7.75% | [6] 1%
